Test results published in ChEMBL document CHEMBL1961873, “Compounds: GSK PKIS; Assays: Nanosyn kinase panel” (2012).

Assays:
[1] = biological target: Tyrosine-protein kinase Fyn (Homo sapiens) (UniProt P06241); conditions: at 1 µM
[2] = biological target: Tyrosine-protein kinase HCK (Homo sapiens) (UniProt P08631); conditions: at 0.1 µM
[3] = biological target: Tyrosine-protein kinase HCK (Homo sapiens) (UniProt P08631); conditions: at 1 µM
[4] = biological target: Insulin-like growth factor 1 receptor (Homo sapiens) (UniProt P08069); conditions: at 0.1 µM
[5] = biological target: Insulin-like growth factor 1 receptor (Homo sapiens) (UniProt P08069); conditions: at 1 µM
[6] = biological target: Insulin receptor (Homo sapiens) (UniProt P06213); conditions: at 0.1 µM
[7] = biological target: Insulin receptor (Homo sapiens) (UniProt P06213); conditions: at 1 µM
[8] = biological target: Insulin receptor-related protein (Homo sapiens) (UniProt P14616); conditions: at 0.1 µM
[9] = biological target: Insulin receptor-related protein (Homo sapiens) (UniProt P14616); conditions: at 1 µM
[10] = biological target: T1, Tyrosine-protein kinase ITK/TSK (Homo sapiens) (UniProt Q08881); conditions: at 0.1 µM;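 note: mean percent inhibition of ITK from the GSK PKIS screen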
T1 sequence (whole entry): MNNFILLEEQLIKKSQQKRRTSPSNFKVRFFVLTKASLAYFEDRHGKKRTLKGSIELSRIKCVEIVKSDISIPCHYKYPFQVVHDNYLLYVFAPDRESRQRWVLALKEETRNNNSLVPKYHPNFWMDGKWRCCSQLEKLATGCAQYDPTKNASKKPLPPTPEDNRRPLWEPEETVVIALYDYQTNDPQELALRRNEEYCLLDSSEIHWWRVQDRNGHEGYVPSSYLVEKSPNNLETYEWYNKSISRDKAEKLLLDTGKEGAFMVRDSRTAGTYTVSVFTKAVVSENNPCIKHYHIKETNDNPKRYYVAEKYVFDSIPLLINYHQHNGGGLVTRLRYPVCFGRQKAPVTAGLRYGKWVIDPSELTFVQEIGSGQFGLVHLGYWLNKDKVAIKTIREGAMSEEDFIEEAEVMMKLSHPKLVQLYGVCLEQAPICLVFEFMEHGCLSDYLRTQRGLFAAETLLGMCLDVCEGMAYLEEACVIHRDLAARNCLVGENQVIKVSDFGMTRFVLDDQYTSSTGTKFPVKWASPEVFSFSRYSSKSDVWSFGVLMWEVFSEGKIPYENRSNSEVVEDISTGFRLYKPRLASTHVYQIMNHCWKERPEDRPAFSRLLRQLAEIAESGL

Tyrosine-protein kinase HCK (Homo sapiens), sequence (P08631 2-526 limits assumed): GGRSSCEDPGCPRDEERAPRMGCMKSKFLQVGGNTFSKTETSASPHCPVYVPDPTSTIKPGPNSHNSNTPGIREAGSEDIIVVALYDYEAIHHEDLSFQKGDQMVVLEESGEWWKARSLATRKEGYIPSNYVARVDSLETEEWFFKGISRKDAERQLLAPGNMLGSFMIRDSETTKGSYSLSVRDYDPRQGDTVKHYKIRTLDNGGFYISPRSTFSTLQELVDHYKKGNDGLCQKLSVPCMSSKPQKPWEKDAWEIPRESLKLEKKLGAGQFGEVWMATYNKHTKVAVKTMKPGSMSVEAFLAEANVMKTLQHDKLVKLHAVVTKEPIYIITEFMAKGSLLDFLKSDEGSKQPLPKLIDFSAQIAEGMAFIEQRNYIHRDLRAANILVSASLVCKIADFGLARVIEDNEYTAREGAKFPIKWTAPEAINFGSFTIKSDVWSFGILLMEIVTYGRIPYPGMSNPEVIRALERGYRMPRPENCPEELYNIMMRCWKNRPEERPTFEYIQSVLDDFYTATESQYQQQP
Insulin receptor (Homo sapiens), sequence (P06213 28-758 limits assumed): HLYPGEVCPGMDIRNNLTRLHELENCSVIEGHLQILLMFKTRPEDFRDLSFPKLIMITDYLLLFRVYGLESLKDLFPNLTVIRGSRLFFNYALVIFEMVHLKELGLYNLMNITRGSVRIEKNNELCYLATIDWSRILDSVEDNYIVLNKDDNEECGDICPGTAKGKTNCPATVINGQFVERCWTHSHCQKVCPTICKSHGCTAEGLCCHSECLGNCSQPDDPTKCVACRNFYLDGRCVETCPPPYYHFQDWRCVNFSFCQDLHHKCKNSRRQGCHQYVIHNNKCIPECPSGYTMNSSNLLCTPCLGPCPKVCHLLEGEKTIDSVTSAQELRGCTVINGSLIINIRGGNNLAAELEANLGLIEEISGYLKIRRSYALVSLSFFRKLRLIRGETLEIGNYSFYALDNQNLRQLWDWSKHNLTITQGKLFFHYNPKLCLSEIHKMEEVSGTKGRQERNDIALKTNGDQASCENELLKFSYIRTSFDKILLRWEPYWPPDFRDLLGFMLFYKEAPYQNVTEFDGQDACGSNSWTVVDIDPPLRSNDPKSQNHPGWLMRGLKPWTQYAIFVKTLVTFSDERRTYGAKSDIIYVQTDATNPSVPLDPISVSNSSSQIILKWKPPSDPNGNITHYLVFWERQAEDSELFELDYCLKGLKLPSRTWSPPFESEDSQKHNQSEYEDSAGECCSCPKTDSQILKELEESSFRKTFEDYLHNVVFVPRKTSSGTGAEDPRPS
Insulin receptor (Homo sapiens), sequence (P06213 763-1382 limits assumed): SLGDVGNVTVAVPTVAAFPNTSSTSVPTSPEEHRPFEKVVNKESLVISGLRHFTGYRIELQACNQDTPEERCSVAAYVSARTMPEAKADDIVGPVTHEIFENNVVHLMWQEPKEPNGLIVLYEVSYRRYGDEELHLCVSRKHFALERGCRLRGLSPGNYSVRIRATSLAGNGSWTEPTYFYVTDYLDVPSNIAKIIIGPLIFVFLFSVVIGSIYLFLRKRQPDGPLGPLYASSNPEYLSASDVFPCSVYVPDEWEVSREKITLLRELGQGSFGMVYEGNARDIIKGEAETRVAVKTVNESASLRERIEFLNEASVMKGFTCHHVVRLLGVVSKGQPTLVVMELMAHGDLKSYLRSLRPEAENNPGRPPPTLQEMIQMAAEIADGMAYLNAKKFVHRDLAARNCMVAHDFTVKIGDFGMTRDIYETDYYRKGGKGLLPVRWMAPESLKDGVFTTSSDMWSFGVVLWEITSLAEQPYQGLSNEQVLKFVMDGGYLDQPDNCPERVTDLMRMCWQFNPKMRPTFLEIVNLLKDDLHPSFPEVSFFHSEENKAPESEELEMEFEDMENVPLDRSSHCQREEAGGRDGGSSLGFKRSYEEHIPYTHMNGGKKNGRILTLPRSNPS
Insulin-like growth factor 1 receptor (Homo sapiens), sequence (P08069 31-736 limits assumed): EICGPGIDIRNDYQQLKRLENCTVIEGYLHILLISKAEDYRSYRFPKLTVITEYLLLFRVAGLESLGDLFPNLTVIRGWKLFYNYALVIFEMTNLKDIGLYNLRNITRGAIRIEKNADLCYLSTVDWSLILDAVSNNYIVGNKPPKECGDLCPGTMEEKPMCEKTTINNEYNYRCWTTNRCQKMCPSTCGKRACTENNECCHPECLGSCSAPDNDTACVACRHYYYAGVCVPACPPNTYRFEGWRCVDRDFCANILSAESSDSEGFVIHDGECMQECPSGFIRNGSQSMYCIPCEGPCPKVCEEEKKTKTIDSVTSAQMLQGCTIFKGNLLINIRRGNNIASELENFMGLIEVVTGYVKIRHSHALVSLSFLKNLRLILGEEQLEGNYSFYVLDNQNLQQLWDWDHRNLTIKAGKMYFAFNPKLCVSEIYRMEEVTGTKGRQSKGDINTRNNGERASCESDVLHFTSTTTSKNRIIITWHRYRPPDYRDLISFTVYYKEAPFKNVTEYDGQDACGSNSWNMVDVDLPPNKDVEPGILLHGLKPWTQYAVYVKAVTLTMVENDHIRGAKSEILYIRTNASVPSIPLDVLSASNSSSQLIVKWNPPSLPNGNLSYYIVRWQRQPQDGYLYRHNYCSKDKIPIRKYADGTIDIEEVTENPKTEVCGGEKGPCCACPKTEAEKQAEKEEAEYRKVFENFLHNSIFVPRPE
Insulin-like growth factor 1 receptor (Homo sapiens), sequence (P08069 741-1367 limits assumed): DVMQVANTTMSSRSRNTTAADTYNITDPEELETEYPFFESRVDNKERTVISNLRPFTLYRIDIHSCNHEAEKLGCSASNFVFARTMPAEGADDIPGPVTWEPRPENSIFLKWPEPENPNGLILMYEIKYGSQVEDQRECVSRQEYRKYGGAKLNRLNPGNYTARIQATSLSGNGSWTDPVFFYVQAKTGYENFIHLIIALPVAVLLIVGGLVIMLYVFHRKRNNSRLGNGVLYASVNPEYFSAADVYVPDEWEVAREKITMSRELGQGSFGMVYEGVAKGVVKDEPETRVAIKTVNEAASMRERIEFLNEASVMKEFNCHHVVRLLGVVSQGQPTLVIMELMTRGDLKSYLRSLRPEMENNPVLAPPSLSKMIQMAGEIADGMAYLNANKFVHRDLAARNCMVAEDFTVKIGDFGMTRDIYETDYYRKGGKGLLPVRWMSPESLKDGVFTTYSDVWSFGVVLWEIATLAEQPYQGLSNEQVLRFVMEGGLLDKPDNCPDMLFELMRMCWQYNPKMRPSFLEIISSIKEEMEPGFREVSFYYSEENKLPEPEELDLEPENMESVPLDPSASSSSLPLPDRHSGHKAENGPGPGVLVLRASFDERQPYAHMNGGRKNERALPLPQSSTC
Insulin receptor-related protein (Homo sapiens), sequence (P14616 27-742 limits assumed): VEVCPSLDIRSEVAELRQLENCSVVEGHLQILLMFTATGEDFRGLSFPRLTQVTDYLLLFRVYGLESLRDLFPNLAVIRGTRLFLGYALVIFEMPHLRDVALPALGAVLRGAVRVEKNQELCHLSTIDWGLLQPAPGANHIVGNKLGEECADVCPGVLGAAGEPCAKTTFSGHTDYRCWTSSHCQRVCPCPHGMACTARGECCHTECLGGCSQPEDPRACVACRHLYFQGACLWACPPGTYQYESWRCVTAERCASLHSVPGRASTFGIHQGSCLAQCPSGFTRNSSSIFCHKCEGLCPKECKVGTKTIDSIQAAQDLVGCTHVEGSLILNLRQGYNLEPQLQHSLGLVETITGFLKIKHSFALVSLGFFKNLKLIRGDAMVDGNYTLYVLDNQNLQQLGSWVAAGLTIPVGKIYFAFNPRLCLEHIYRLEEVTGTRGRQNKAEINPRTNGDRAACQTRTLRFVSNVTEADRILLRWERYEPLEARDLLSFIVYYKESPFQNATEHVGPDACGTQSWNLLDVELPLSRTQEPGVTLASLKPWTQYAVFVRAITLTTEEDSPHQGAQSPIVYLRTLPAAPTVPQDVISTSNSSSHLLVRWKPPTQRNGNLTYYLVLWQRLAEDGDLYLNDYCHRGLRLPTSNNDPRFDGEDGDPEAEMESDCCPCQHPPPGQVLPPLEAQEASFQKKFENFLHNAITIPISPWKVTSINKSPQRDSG
Insulin receptor-related protein (Homo sapiens), sequence (P14616 747-1297 limits assumed): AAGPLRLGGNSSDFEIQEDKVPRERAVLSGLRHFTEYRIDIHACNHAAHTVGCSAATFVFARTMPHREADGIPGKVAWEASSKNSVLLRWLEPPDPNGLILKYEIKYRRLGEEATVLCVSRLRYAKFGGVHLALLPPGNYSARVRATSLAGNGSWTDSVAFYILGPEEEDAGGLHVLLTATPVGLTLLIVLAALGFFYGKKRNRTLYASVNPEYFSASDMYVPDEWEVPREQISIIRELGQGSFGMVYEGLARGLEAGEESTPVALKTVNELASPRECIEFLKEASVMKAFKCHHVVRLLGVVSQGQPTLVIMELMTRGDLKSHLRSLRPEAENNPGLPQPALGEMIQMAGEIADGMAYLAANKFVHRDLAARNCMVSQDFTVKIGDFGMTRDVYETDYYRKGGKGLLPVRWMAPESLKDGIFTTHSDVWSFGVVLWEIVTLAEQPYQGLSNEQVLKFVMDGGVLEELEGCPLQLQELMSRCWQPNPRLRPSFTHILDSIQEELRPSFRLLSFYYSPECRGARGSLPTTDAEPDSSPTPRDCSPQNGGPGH
Tyrosine-protein kinase Fyn (Homo sapiens), sequence (P06241 2-537 limits assumed): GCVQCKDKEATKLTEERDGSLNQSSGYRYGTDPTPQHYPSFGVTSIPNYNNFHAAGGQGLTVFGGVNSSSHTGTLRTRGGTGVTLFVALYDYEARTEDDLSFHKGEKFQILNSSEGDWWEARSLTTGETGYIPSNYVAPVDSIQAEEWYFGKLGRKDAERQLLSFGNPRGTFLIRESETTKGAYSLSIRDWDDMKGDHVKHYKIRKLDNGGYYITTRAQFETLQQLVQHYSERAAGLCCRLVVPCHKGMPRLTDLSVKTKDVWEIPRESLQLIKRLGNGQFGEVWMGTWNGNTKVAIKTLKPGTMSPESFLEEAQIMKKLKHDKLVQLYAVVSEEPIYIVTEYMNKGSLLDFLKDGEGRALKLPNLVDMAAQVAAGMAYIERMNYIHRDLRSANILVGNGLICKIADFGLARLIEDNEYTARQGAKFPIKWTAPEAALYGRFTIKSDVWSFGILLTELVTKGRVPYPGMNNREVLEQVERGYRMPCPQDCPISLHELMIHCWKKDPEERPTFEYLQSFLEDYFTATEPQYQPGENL

| Compound | inhibition [1] | inhibition [2] | inhibition [3] | inhibition [4] | inhibition [5] | inhibition [6] | inhibition [7] | inhibition [8] | inhibition [9] | inhibition [10] |
| --- | --- | --- | --- | --- | --- | --- | --- | --- | --- | --- |
| COc1ccc(-c2cc3c(N)ncnc3o2)cc1 | 3.42% | -0.32% | 7.05% | -3.63% | -0.91% | -0.41% | 2.44% | -2.87% | -2.2% | -0.48% |
| CC1=C(C(=O)Nc2cc(Cl)c3[nH]ncc3c2)C(c2ccc(C(F)(F)F)cc2)CC(=O)N1 (stereo not given) | 4.45% | 4.68% | 6.23% | 2.66% | 2.67% | 5.06% | 6.02% | 0.76% | 1.79% | 1.11% |
| CN1CCC(n2cnc(-c3ccc(F)cc3)c2-c2ccnc(Nc3ccccc3)n2)CC1 | 8.11% | 4.85% | 11.1% | 1.01% | 1.68% | 1.5% | 0.39% | 0.31% | 2.49% | 0.83% |
| COC(=O)Nc1nc2ccc(Oc3ccc(NC(=O)Nc4cccc(Cl)c4)cc3)cc2[nH]1 | 2.41% | 3.38% | 2.91% | 3.52% | 2.1% | -1.15% | 0.68% | -1.26% | -0.57% | 0.74% |
| CC(C)COC(=O)c1ccc2c(c1)/C(=C/Nc1ccc(S(N)(=O)=O)cc1)C(=O)N2 | 71.6% | 4.68% | 38.5% | 0.52% | 1.72% | 2.06% | 2.17% | -3.52% | 0.22% | 0.34% |
| COc1cccc(-n2ncc3c(N/N=C/c4ccc(F)cc4)ncnc32)c1 | 31.1% | 6.41% | 17.5% | 2.52% | 3.62% | -0.02% | 2.69% | 2.92% | 2.32% | 1.34% |
| CCN(CC)S(=O)(=O)c1ccc(OC)c(Nc2ncc(-c3ccccc3)o2)c1 | 45.2% | 7.41% | 28.1% | 7.86% | 7.98% | 2.78% | 2.35% | 0.57% | 0.72% | 0.31% |
| O=C(Nc1n[nH]c2cc(-c3ccc(F)cc3)ccc12)C1CC1 | 3.69% | 5.36% | 8.36% | 4.19% | 0.88% | 3.21% | 5.18% | 1.75% | 1.45% | 1.07% |
| [O-][S+]1CCN(Cc2ccc(-c3ccc4ncnc(Nc5ccc(OCc6cccc(F)c6)c(Cl)c5)c4c3)o2)CC1 | 6% | 6.09% | 9.6% | 3.08% | 5.73% | 5.28% | 4.61% | 2.99% | 3.54% | 1.07% |
| O=C(O[C@H]1CN[C@H](C#Cc2cc3ncnc(Nc4ccc(Cc5ccccc5)cc4)c3s2)C1)N1CCOCC1 | 5.81% | 1.46% | 6.92% | -3.02% | -1.17% | -0.74% | -2.74% | 0.8% | 1.05% | -0.73% |
| COc1cc2c(cc1Nc1nc(Nc3ccsc3C(N)=O)c3cc[nH]c3n1)N(C(=O)CN(C)C)CCC2(C)C | 1.15% | 6.46% | 12.9% | 98.1% | 97.1% | 98.7% | 98% | 98% | 97.9% | 1.74% |
| c1ccc(COc2ccc(Nc3ncnc4ccc(-c5ccco5)cc34)cc2)cc1 | 3.93% | 1.03% | 1.93% | -0.83% | -0.77% | 0.94% | 0.94% | 0.38% | 0.28% | -0.91% |
| Fc1ccc(-c2cc(-c3c[nH]nc3-c3ccccn3)ccn2)cc1 | 5% | 5.58% | 6.04% | 0.26% | 1.04% | 6.47% | 5.34% | 2.45% | 2.16% | 0.99% |
| CC(C)(CO)CNC(=O)c1ccc2c(c1)/C(=N/Nc1ccc(S(N)(=O)=O)cc1)C(=O)N2 | 53.7% | 0.91% | 21.2% | -4.8% | -2.3% | -1.59% | -0.37% | -2% | -2.31% | -1.6% |
| CCN1CCC(CC(=O)Nc2n[nH]c3nnc(-c4cccc(F)c4F)cc23)CC1 | 3.55% | 3.51% | 1.32% | 0.88% | 2.99% | 1.72% | 4.05% | 1.41% | 0.88% | -1.01% |
| CCCN1CCC(c2ccc(Nc3nc(Nc4cc(F)ccc4C(N)=O)c4cc[nH]c4n3)c(OC)c2)CC1 | 25.1% | 5.95% | 11.5% | 91.8% | 93.6% | 97.5% | 97.3% | 93.3% | 97.2% | 1.62% |
| CN1CCC(n2cnc(-c3ccc(F)cc3)c2-c2ccnc(N)n2)CC1 | 7.42% | 3.15% | 7.9% | 0.43% | 3.19% | 2.01% | 5.41% | 0.89% | 1.43% | 1.04% |

| Compound | inhibition [1] | inhibition [2] | inhibition [3] | inhibition [4] | inhibition [5] | inhibition [6] | inhibition [7] | inhibition [8] | inhibition [9] | inhibition [10] |
| --- | --- | --- | --- | --- | --- | --- | --- | --- | --- | --- |
| COc1cc(Nc2nccc(Nc3ccc4c(C)n[nH]c4c3)n2)cc(OC)c1OC | 85.4% | 31.2% | 67.7% | 28% | 76.8% | 13.1% | 64.7% | 1.88% | 3.74% | 2.37% |
| COc1ccc2c(-c3ccnc(Nc4cccc(OC(F)(F)F)c4)n3)cnn2n1 | 7.69% | 5.89% | 11.3% | 3.31% | 5.36% | 4.34% | 8.18% | 4.74% | 3.42% | 1.46% |
| CNC(=O)c1cncc(/C=C/c2ccccc2Cl)c1 | 6.88% | 1.18% | 11.3% | 6.84% | 5.76% | -1.75% | -1.65% | -0.5% | -1.16% | 1.6% |
| Clc1ccc(-c2nn3ncccc3c2-c2ccnc(Nc3ccccc3)n2)cc1 | 43.5% | 7.64% | 34.1% | 3.71% | 5.4% | 2.64% | 4.44% | 0.65% | 0.7% | 1.38% |
| Cc1ccc2c(-c3ccnc(Nc4ccccc4)n3)c(-c3ccc(F)cc3)nn2n1 | 68.9% | 11.9% | 43.9% | 1.92% | 5.18% | 1.31% | 7.57% | 4.42% | 2.61% | 1.54% |
| NS(=O)(=O)c1ccc(Nc2ncc(-c3ccccc3)o2)cc1 | 5.41% | 4.43% | 10.7% | 3.39% | 3.81% | 2.2% | 4.14% | 3.04% | 1.16% | 1.19% |
| O=S(=O)(CCNCc1ccc(-c2ccc3ncnc(Nc4ccc(OCc5cccc(F)c5)c(Cl)c4)c3c2)o1)c1ccccc1 | 4.09% | 7.05% | 8.65% | 4.87% | 7.55% | 3.73% | 6.24% | 4.04% | 4.07% | 0.82% |
| Cc1ccc(O)cc1Nc1ccnc2cc(-c3ccccn3)ccc12 | 88.5% | 70.9% | 87.9% | 5.77% | 4.82% | 5.4% | 5.51% | 5.36% | 3.66% | 1.62% |
| Fc1cccc(COc2ccc(Nc3ncnc4sc(-c5ccco5)cc34)cc2Cl)c1 | 4.89% | 4.32% | 6.64% | 0.23% | 0.87% | 1.94% | 2.78% | 2.1% | 2.84% | 0.55% |
| COc1cc2ncn(-c3cc(OCc4ccccc4C(F)(F)F)c(C(=O)N(C)C)s3)c2cc1OC | 8.11% | 2.13% | 10.1% | 1.61% | -0.15% | 2.79% | 1.7% | -2.24% | -0.76% | 0.81% |
| N#Cc1c(NC(=O)c2ccc(F)cc2)sc2c1CCCC2 | 3.42% | 1.68% | 3.88% | 0.23% | -0.52% | 3.54% | 2.79% | -2.15% | -0.16% | 0.64% |
| COc1ccc(-c2oc3ncnc(N)c3c2-c2ccc(NC(=O)Nc3cc(C(F)(F)F)ccc3F)cc2)cc1 | 52.1% | 31% | 86.1% | 4.58% | 7.94% | 4.98% | 27.2% | 1.97% | 6.8% | 5.01% |
| CN(C)CCOc1ccc(-c2nc(-c3ccncc3)c(-c3ccc4c(c3)CC/C4=N\O)[nH]2)cc1 | 8.51% | 3.04% | 8.01% | 4.59% | 3.85% | 5.62% | 2.19% | 6.12% | 3.86% | 0.77% |
| CCn1c(-c2nonc2N)nc2c(C#CC(C)(C)O)nc(OC[C@H](N)c3ccccc3)cc21 | 4.61% | 2.17% | 9.34% | 6.38% | 2.6% | 7.87% | 1.38% | 0.82% | 2.71% | 2.08% |
| CCn1cc(-c2ccnc3[nH]ccc23)c(-c2cccc(NC(=O)Nc3ccc(OCc4ccccc4)cc3)c2)n1 | 1.64% | 0.36% | 2.34% | -3.42% | 0.41% | 2.08% | 3.81% | -1.45% | -1.26% | -0.92% |
| Nc1nc(-c2cccc(Cl)c2)c(-c2ccc3ncccc3n2)s1 | 5.51% | 3.98% | 9.71% | 3.52% | 2.56% | 6.92% | 7.08% | 1.7% | 4.52% | 1.66% |
| CC(=O)Nc1cccc(C#Cc2cncnc2Nc2ccc(OCc3cccc(F)c3)c(Cl)c2)c1 | 5.51% | 5.81% | 9.29% | 1.84% | 2.53% | 3.44% | 1.06% | 2.25% | 1.77% | 1.8% |
